This is a sample that favours compounds with a hit; in the whole collection about 11% have one here.
PLK1 PBD inh: inhibitors of human PLK1 polo-box domain binding. P53350. Plk1 PBD binding of FITC phosphopeptide, fluorescence polarization. Potency, µM, most hits filed as inhibitors. 360,000 compounds, 2.8% hits; also: series mostly up to about 57 µM; nearly all actives have a fitted effect of over 65% in size
HP1b chromo inh: blocks HP1-beta chromodomain binding to methylated histone tails. AlphaScreen HP1-beta / biotin-H3K9me3 peptide binding. P83916. Potency, µM (highest dose often 114 µM), most hits filed as inhibitors. 390,000 compounds, 0.56% hits; also: nearly all actives have a fitted effect of over 70% in size
Target sequence (P83916 whole entry, looked up): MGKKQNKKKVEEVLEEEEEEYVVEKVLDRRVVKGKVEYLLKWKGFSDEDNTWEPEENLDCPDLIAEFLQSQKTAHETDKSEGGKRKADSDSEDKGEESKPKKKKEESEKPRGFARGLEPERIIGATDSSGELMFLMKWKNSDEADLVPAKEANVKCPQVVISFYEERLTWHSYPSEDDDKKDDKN
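Compound inhibition of the preformed complex between 50 nM HP1-beta and 50 nM biotinylated H3K9me3 peptide was read by AlphaScreen. Buffer was PBS pH 7.4 with 0.01% Tween-20. Incubations ran 30 min at room temperature, with 10 ug/mL donor/acceptor beads.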
G9a block: blocks human histone lysine methyltransferase G9a. Q96KQ7. G9a H3K9 monomethylation, AlphaScreen, 2 h. Potency, µM (highest dose often 102 µM), most hits filed as inhibitors. 350,000 compounds, 8.8% hits. AID 504332; also: nearly all actives have a fitted effect of over 75% in size
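Compounds were preincubated with 20 nM G9a for 15 min, after which biotinylated H3K9 peptide (500 nM) and SAM (20 uM) started a 2 h room-temperature reaction. Monomethylated product was quantified by antibody-based AlphaScreen chemiluminescence.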
VDR inhibitor: blocks the human vitamin D receptor; AID 504847; Potency, µM, actives largely listed as inhibitors; P11473; 400,000 compounds, 0.93% hits; VDR-SRC2-3 peptide fluorescence polarization, 2 h
Target sequence (P11473 whole entry, looked up): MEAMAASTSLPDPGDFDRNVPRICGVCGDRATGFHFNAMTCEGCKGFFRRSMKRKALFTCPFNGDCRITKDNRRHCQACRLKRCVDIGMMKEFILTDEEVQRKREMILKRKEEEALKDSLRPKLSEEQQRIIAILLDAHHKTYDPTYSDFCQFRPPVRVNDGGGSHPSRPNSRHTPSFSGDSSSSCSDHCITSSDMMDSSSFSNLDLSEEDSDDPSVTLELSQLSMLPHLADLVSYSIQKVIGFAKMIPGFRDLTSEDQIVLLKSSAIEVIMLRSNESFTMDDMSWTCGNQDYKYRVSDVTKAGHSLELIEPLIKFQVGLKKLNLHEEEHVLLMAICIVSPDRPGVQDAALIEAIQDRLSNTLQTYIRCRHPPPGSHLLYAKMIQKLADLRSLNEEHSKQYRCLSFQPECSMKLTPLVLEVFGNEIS
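Two reagent solutions held at 4 deg C in the dark were dispensed, compounds pinned at 23 nl, and the mixture incubated 2 h at room temperature. Read-out: fluorescence polarization of VDR–SRC2-3 peptide binding.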
JMJD2A Tudor inh: JMJD2A Tudor domain (human) inhibition. O75164. AlphaScreen JMJD2A-Tudor / H3K4me3 peptide binding. Potency, µM (doses to about 114 µM), most hits filed as inhibitors. 390,000 compounds, 4.4% hits. AID 504339; also: nearly all actives have a fitted effect of over 50% in size
BAZ2B block: BAZ2B (human) inhibition | AlphaScreen BAZ2B-H3K14Ac peptide displacement | 360,000 compounds, 4.4% hits | Potency, µM (top dose mostly 114 µM), hits mostly inhibitors; also: nearly all actives have a fitted effect of over 60% in size
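BAZ2B (50 nM) with biotin-H3(5-23)K14Ac peptide (50 nM) in PBS pH 7.4, 0.01% Tween-20, preformed 30 min, then compound 30 min at room temperature; top concentration 110uM. AlphaScreen streptavidin donor/nickel chelate acceptor beads (10 ug/mL final), 20 min dark, signal read.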
Hits are given with their value; - = inactive; ? = inconclusive; . = no result shown; [ ] = dose if it differs, or a comment. Calls follow the shape of the dose curve; as a rule, active = well fitted curve in the direction sought with a large enough effect; inconclusive = small, poorly fitted or top-dose-only effect, or another doubt; inactive = no such curve, though single readings can be large; an effect the other way counts as inactive or inconclusive.

SMILES | PLK1 PBD inh | HP1b chromo inh | G9a block | VDR inhibitor | JMJD2A Tudor inh | BAZ2B block
CC1CCCC(C)N1/N=C/c1ccc(O)c(O)c1 (stereo not drawn) | - | ? | 3.5µM | - | 22µM | ?
COc1ccc2cc(Br)ccc2c1CC(=O)N(C)C | - | - | ? | - | - | -
CCCCSCCCNC(=O)C1CCC(CNS(=O)(=O)c2c(C)cc(C)cc2C)CC1 (stereo not drawn) | . | - | - | - | - | -
CCOc1cc(/C=C2\C(=O)N(Cc3ccco3)C(C)=C2C(=O)OC)ccc1O | - | 20µM | 8.91µM | ? | 17.8µM | 50.1µM
OCCN(CCO)Cc1ccc(Br)cc1 | - | - | 20µM | - | 20µM | 50.1µM
O=C1Cc2cc(S(=O)(=O)N3CCN(c4ccc(Cl)cc4)CC3)ccc2N1 | . | . | . | . | - | .
Cc1c(CCO)c(=O)n(-c2ccccc2)n1S(=O)(=O)c1ccc(Cl)cc1 | ? | - | 25.1µM | - | ? | ?
CC1(OC(=O)c2cnc3ccccc3n2)C(=O)C=C2C=C(c3ccsc3)OC=C2C1=O (stereo not drawn) | . | . | . | - | . | .
CC(=O)Nc1ccc(Nc2nc(-c3c(C)nc4ccccn34)cs2)cc1 | - | - | . | - | 79µM | .
CCOC(=O)c1c(NC(=O)CSc2ncccn2)sc2c1CCN(Cc1ccccc1)C2 | 23.8µM | - | ? | - | 22.4µM | ?
COc1ccc(N(CC(=O)NC(C)C)S(=O)(=O)c2ccc(NC(C)=O)cc2)cc1 | - | - | 1.4µM | - | - | -
CCN(C(=O)CSc1nc2ccccc2n1CC(C)C)c1c(N)n(Cc2ccccc2)c(=O)[nH]c1=O | - | - | . | - | - | .
O=C(CN1CCN(c2ccc(Cl)cc2)CC1)NCc1ccccc1 | - | - | - | - | - | -
CC(=O)Nc1ccc(S(=O)(=O)N(CCCN2CCOCC2)Cc2cccs2)cc1 | - | - | 39.8µM | - | 44.7µM | 79.4µM
CCN(C(=O)c1coc(=O)c(Br)c1)c1ccc2c(c1)OCO2 | - | - | 20µM | ? | 50µM | 50µM
CN(C(=O)CSc1n[nH]c(-c2cccs2)n1)C1CCS(=O)(=O)C1 (stereo not drawn) | - | - | 50µM | - | - | -
COC(=O)C1=C(C)N(C)C(=O)NC1c1cc(Cl)c(O)c(OC)c1 (stereo not drawn) | - | - | - | - | - | -
CCS(=O)(=O)n1c(Cc2cccs2)nc2ccccc21 | - | - | -[2.33 µM] | - | - | -
C=C1C=CS(=O)(=O)N(Cc2ccccc2)C1 | . | - | . | - | - | .
O=C1/C(=C/c2cccs2)SC(=S)N1CCC(=O)N1CCCCC1CCO (stereo not drawn) | - | - | 50µM | - | ? | 22µM
NC(=O)C1CCCN(C(=O)c2ccc(Cl)cc2)C1 (stereo not drawn) | - | - | -[12.7 µM] | - | - | -
COc1ccccc1C(=O)Nc1ccccc1OCc1cc(=O)n2ccccc2n1 | . | - | - | - | - | -
Cc1cccc(Cn2c(SCc3ccc(C(=O)NCCc4ccccc4)cc3)nc3ccncc32)c1 | . | - | ? | - | - | -
Cc1nc2ccc(C(=O)OCc3ccccc3Br)cc2nc1C | - | - | - | - | - | -
CC1CCN(C(=O)CSc2nnc(Cc3cc(=O)[nH]c(=O)[nH]3)n2-c2ccc(Cl)cc2)CC1 | - | - | 35µM | - | - | -
SMILES | PLK1 PBD inh | HP1b chromo inh | G9a block | VDR inhibitor | JMJD2A Tudor inh | BAZ2B block
CN(C)CCCn1c(=O)n(Cc2ccco2)c(=O)c2c3c(sc21)CCCCC3 | - | - | ? | - | - | -
CCN(c1cccc(C)c1)S(=O)(=O)c1nnc(NC(=O)C2CCCCC2)s1 | . | - | - | - | - | -
Clc1cccc(-c2nnc3sc(-c4ccc5c(c4)OCO5)nn23)c1 | . | . | 10µM | . | . | -
O=c1[nH]c(O)c(N=Nc2ccc(Cl)c(S(=O)(=O)Nc3ccccc3Cl)c2)c(=O)[nH]1 | - | - | . | - | - | .
O=C1CN(N=Cc2ccco2)C(=O)N1 | - | - | . | - | - | .
O=C(CSc1ccccn1)N1CCCC(Nc2ccccc2)C1 (stereo not drawn) | ? | - | . | - | - | -
COC(=O)c1nc(NC(=O)c2ccc(Br)cc2)n[nH]1 | 23.8µM | - | - | - | - | -
CC(C)/C=C/CN1CCN(CCCc2ccccc2)C(CCO)C1 (stereo not drawn) | - | - | -[0.501 µM] | ? | - | -
Cc1cc(C)cc(-n2nnc(-c3nc(-c4ccc5c(c4)OCO5)no3)c2C)c1 | . | - | - | - | - | -
CCOC(=O)Cc1csc(NC(=O)CCCc2ccccc2)n1 | - | - | 50µM | - | - | -
CCc1nc2sc3c(=O)[nH]cnc3c2c2c1CSC(C)(C)C2 | 26.7µM | - | 2.24µM | - | - | ?
CC(C)CC(=O)NNC(=S)Nc1ccc(S(N)(=O)=O)cc1 | 24µM | - | 5.6µM | - | - | -
COc1ccc(N2CCN(c3oc(-c4ccc(OC)c(OC)c4)nc3C#N)CC2)cc1 | - | - | -[2.33 µM] | - | - | ?
CC(C)c1nnc(NC(=O)CS(=O)(=O)Cc2ccccc2)s1 | 27µM | - | . | - | - | ?
Cc1cccnc1NC(=O)CCc1nnc2ccc(N3CCC4(CC3)OCCO4)nn12 | - | - | - | - | - | -
COc1ccc(N2CCN(S(=O)(=O)c3cccs3)CC2)cc1 | - | - | 25.1µM | - | - | -
CCOC(=O)C1CCN(C(=O)CSc2n[nH]c(-c3ccc(OC)cc3)n2)CC1 | . | - | - | - | - | -
Cc1oc2ncn(CC(C)C)c(=O)c2c1C(=O)NCCc1ccccc1 | . | - | - | - | - | -
O=C(CCS(=O)(=O)c1cccs1)Nc1ccc(C(=O)Nc2ccccc2F)cc1 | . | - | - | - | - | -
CCN(CCCNC(=O)c1c(C)cc(=O)oc1C)c1cccc(C)c1 | - | - | 12.6µM | - | ? | ?
COC(=O)CCC(=O)Oc1ccc(OC(=O)CCC(=O)OC)cc1 | . | . | 50µM | . | . | -
COc1ccccc1Nc1nn2c(=O)c3ccc(C(=O)NCc4cccnc4)cc3nc2s1 | . | . | - | . | . | 56µM
CCCCn1c(N)c(NCC)c(=O)[nH]c1=O | - | - | - | - | - | -
CCCCNc1sc(S(=O)(=O)CCC)nc1S(=O)(=O)c1ccc(C)cc1 | . | - | - | - | - | -
Cc1nc2ccccn2c1C(=O)N/N=C/c1cc(C)n(-c2ccc(Br)cc2)c1C | - | - | - | - | ? | 44.7µM
